G9a block: qHTS Assay for Inhibitors of Histone Lysine Methyltransferase G9a; Histone-lysine N-methyltransferase EHMT2 (Homo sapiens), Q96KQ7; G9a H3K9 monomethylation, AlphaScreen, 2 h; 8.8% of 350,000 active; Potency, µM (doses to about 102 µM), for inactives: top-dose activity, negative = inhibition, usual class: inhibitors; further: on the % scale 0 is the no-effect control and ±100 the full control effect; nearly all actives have a fitted effect of over 75% in size
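Compounds were preincubated with 20 nM G9a for 15 min, after which biotinylated H3K9 peptide (500 nM) and SAM (20 uM) started a 2 h room-temperature reaction. Monomethylated product was quantified by antibody-based AlphaScreen chemiluminescence.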
BAZ2B block: qHTS Assay for Inhibitors of BAZ2B; AlphaScreen BAZ2B-H3K14Ac peptide displacement; Potency, µM (series often up to 114 µM), without a hit: at the top dose activity change, negative = inhibition, actives largely listed as inhibitors; 4.4% of 360,000 active; further: on the % scale 0 is the no-effect control and ±100 the full control effect; nearly all actives have a fitted effect of over 60% in size
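Protein-peptide AlphaScreen: BAZ2B 50 nM, b-H3K14Ac 50 nM, 1x PBS pH 7.4 + 0.01% Tween-20. Preincubation 30 min RT; cpd 30 min RT (top 110 uM); beads 20 min RT, light-protected.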
JMJD2A Tudor: qHTS Assay for Inhibitors of JMJD2A-Tudor Domain. Lysine-specific demethylase 4A (Homo sapiens), O75164. AlphaScreen JMJD2A-Tudor / H3K4me3 peptide binding. Potency, µM (doses to about 114 µM), for the others: at the highest dose activity change, negative = inhibition, actives largely listed as inhibitors. 4.4% of 390,000 active. AID 504339, 2011; further: on the % scale 0 is the no-effect control and ±100 the full control effect; nearly all actives have a fitted effect of over 50% in size
PLK1 PBD inh: qHTS for Inhibitors of PLK1-PDB (polo-like kinase 1 - polo-box domain): Primary Screen | Serine/threonine-protein kinase PLK1 (Homo sapiens), P53350 | Plk1 PBD binding of FITC phosphopeptide, fluorescence polarization | Potency, µM, without a hit: max response, negative = inhibition, hits mostly inhibitors | 2.8% of 360,000 active | AID 720504, 2013; further: series mostly up to about 57 µM; on the % scale 0 is the no-effect control and ±100 the full control effect; nearly all actives have a fitted effect of over 65% in size
Sfp PPTase inh: qHTS Assay for Inhibitors of Bacillus subtilis Sfp phosphopantetheinyl transferase (PPTase); 4'-phosphopantetheinyl transferase ffp (Bacillus subtilis), Q9F4F7; Biochemical Sfp PPTase activity, qHTS; Potency, µM, for inactives: largest response in the series, negative = inhibition, most hits filed as inhibitors; 3.5% of 310,000 active; AID 1490, 2009;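 further: the enzyme is Sfp with the accession as filed and its product quenches rhodamine fluorescence; 0% = enzyme reaction without inhibitor and -100% = no enzyme wells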
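Reaction rates are the 30-min fluorescence difference (ex 525, em 598 nm) in wells containing 15 nM Sfp, 5 uM rhodamine-CoA and 12.5 uM BHQ-2-YbbR at pH 7.6 with 10 mM MgCl2.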
HP1b chromo inh: HTS for Inhibitors of HP1-beta Chromodomain Interactions with Methylated Histone Tails. AlphaScreen HP1-beta / biotin-H3K9me3 peptide binding. Potency, µM (doses to about 114 µM), without a hit: at the top dose activity change, negative = inhibition, usual class: inhibitors. 0.56% of 390,000 active. AID 540317, 2011; further: nearly all actives have a fitted effect of over 70% in size
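HP1-beta protein (50 nM final) preincubated 30 min at room temperature with biotinylated H3(1-18)K9me3 peptide (50 nM) in PBS pH 7.4, 0.01% Tween-20, then compound added for 30 min. AlphaScreen streptavidin donor/nickel chelate acceptor beads (10 ug/mL final), 30 min dark, luminescence read.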
Active calls of the source: *; u = inconclusive; x = no result shown; ! = not active in a repeat; [ ] = another dose, or the depositor's remark. Rows were chosen to be rich in hits. Some 12% of all compounds tested hit in one or more screens of this group. The call rests on the fitted dose curve; in most records, active means well fitted curve in the direction sought with a large enough effect; inconclusive means small, poorly fitted or top-dose-only effect, or another doubt; inactive means no such curve, though single readings can be large; an effect the other way counts as inactive or inconclusive. Potency means the concentration at half of the fitted maximal effect.

SMILES | G9a block | BAZ2B block | JMJD2A Tudor | PLK1 PBD inh | Sfp PPTase inh | HP1b chromo inh
COc1ccc(Cc2nnc(SCC(=O)Nc3c(C)cccc3C)[nH]c2=O)cc1 | -1.3% | 10.2% | -3.4% | -3.4% | x | 18.7%
CC(=O)OCC1OC(c2ccc3c(c2)OCO3)C=CC1OC(C)=O (stereo not drawn) | x | x | x | x | -1.9% | x
Oc1ccc(Cl)cc1CNCC1CCCCC1 | -0.6%[2.33 µM] | 8.6% | -15.0% | -24.5% | x | 68.1%
N/C(Cc1cccc2ccccc12)=N\OC(=O)c1ccc2c(c1)OCO2 | -32.5% | -8.5% | u | 23.8µM* | 20.4% | -21.4%
COc1ccc(-n2c(NC(=O)c3ccco3)c(C#N)c3nc4ccccc4nc32)cc1 | -7.1%[59 µM] | 6.4% | -22.0%[57.1 µM] | u | 35.5µM* | 66.0%
Cc1cccc(OCC(=O)Nc2c(C)ccc3nsnc23)c1C | 12.5%[59 µM] | -2.4% | -10.4% | x | x | 42.5%
CN1CCN(c2ncc3c(n2)CCN(Cc2ccc(Br)s2)C3)CC1 | -6.0%[12.7 µM] | -27.7% | 79.4µM* | x | x | 11.0%
Cc1cc2c(c(=O)o1)[C@H](O)[C@H]1O[C@@H]1C2=O | x | x | x | x | -13.0% | x
NC(=O)c1ccsc1NC(=O)c1ccc(S(=O)(=O)N2CCCc3ccccc32)cc1 | 50.1µM* | u | -33.8% | -3.6% | 6.2% | 12.6%
O=C(Nc1c2c(nn1-c1ccc(Cl)cc1)CS(=O)(=O)C2)c1ccccc1F | 4.2%[59 µM] | -1.0% | -21.7% | x | x | 19.7%
COC(=O)[C@@]1(Cc2ccc(OC)cc2)[C@H]2c3cc(C(=O)N(C)C)n(CCc4ccc(OC)c(Br)c4)c3C[C@H]2CN1C(=O)c1ccccc1 | 39.8µM* | u | x | x | -6.9% | x
O=C1CN(C(=O)c2ccc(S(=O)(=O)N3CCCCC3)cc2)C(c2ccc(F)cc2)c2cc(Cl)ccc2N1 (stereo not drawn) | -9.2%[59 µM] | -2.9% | -11.3% | x | x | 26.2%
COCCN(C(=O)CCC(=O)Nc1nccs1)C(C(=O)NCCC(C)C)c1ccc(OC)cc1 (stereo not drawn) | -23.5% | -11.7% | -17.1% | -0.6% | 18.3% | -16.8%
CCOC(=O)CSC1=C(C#N)C(c2ccc(OC)cc2)C2=C(CC(C)(C)CC2=O)N1 (stereo not drawn) | -10.5%[12.7 µM] | -27.3% | -17.6%[11.4 µM] | u | 35.5µM* | 26.4%
CNC(=S)N(Cc1ccc(OC)cc1)Cc1cc2ccc(C)cc2[nH]c1=O | -2.9% | -15.7% | -14.3%[11.4 µM] | 23.8µM* | 23.0% | u
CCOc1ccccc1C(=O)N1CCc2cc(OC)c(OC)cc2C1COc1ccc2c(C)cc(=O)oc2c1 (stereo not drawn) | u | -13.0% | -20.5% | x | x | 2.9%
Cc1nn(-c2ccccc2)c2c1C1(C(=O)N(C)c3ccccc31)C(C#N)=C(N)O2 (stereo not drawn) | -1.9%[12.7 µM] | -1.4% | -15.4% | u | -4.3% | 4.4%
COC(=O)c1sc2cccc(F)c2c1S(=O)(=O)N1CCN(c2ccccc2OC)CC1 | u | -26.5% | -32.0% | x | x | 12.3%
O=C(Cn1c2ncccc2c(=O)n1-c1ccccc1)NCc1ccccc1Cl | 7.4%[59 µM] | 4.7% | 3.9% | x | x | 14.9%
CCCN(CCC)CCCNC(=O)C1CCCN(Cc2nc(-c3ccc(Cl)cc3)oc2C)C1 (stereo not drawn) | -32.6%[59 µM] | -7.8% | -10.4% | x | x | 13.9%
CCN(CCCNC(=O)c1nn(-c2ccc(OC)cc2)c(=O)c2c1c1ccccc1n2C)c1cccc(C)c1 | -2.5%[59 µM] | x | -19.0% | x | x | 15.4%
CC(=O)c1cccc(NC(=S)NC(=O)c2ccc(Cl)cc2)c1 | -11.9%[59 µM] | -3.2% | u | -10.3% | -25.7% | 14.1%
COc1ccc(OCc2nn3c(-c4ccco4)nnc3s2)cc1 | u | -37.0% | -25.4% | -10.8% | -5.6% | 6.4%
Cn1cccc1Cc1nnc(SCC(N)=O)n1-c1ccc(F)cc1 | 89.1µM* | -6.0% | -13.4% | -11.9% | -29.5% | 40.6%
Cc1ccc(NS(=O)(=O)c2ccc(-c3cnc(C4CC4)o3)cc2)c(C)c1 | 2.1% | -33.0% | u | -11.2% | -8.6% | -10.0%[57 µM]
SMILES | G9a block | BAZ2B block | JMJD2A Tudor | PLK1 PBD inh | Sfp PPTase inh | HP1b chromo inh
CCOc1ccc(NC(=O)CN(C)C(=O)Cc2c[nH]c3ccccc23)cc1OCC | 50.1µM* | -6.6% | -26.4% | -6.8% | x | -17.1%
COc1ccc(CNC(=O)C2Cc3cc(S(=O)(=O)N4CCCC4)ccc3N2C(C)=O)c(OC)c1 (stereo not drawn) | 22.4µM* | u | -22.9% | -12.0% | 9.5% | 42.1%
CN1c2ccccc2SC2C(c3ccccc3)=NOC21 (stereo not drawn) | x | x | x | -14.3% | x | x
CN1CCc2c(sc(NC(=O)CS(=O)(=O)c3ccccc3)c2C(N)=O)C1 | 50.1µM* | -11.2% | -21.3% | -11.8% | x | 9.7%
Cc1cc(C(=O)OCC(=O)N2CCOCC2)c(C)n1-c1ccccc1 | x | x | -7.1% | 1.8% | x | 6.6%
COc1ccc(-c2cn3cc(C)ccc3n2)cc1Br | 20.0% | -9.9% | -2.8% | -15.5% | -17.6% | -0.5%
Cc1ccc(-n2ccnc(NCCc3ccc(S(N)(=O)=O)cc3)c2=O)c(C)c1 | u | u | -23.4% | x | x | 1.9%
O=C(CSc1nnc(C2CC2)n1C1CC1)c1cc(F)ccc1F | u | 5.0% | -6.9% | -17.2% | x | 19.4%
O=C1CC(c2ccc(Cl)cc2)n2nc(N3C(=O)c4ccccc4C3=O)nc2N1 (stereo not drawn) | -32.7%[59 µM] | 79.4µM* | u | -3.8% | -28.4% | 25.3%
COC(=O)[C@@]1(Cc2ccc(F)cc2)[C@H]2c3cc(C(=O)N(C)C)n(Cc4ccccn4)c3C[C@H]2CN1C(=O)c1ccccc1 | u | u | -35.2% | -9.9% | -27.8% | 17.9%
Cc1ccccc1OCCNc1cc(N2CCNCC2)ccc1[N+](=O)[O-] | 31.6µM* | u | x | x | -1.6% | x
O=C(Nc1nnc(S(=O)(=O)N2CCCCCC2)s1)c1ccccc1 | 15.8µM*! | 8.91µM*! | 28.2µM*! | -6.7% | 9.7% | 49.5%
CCOC(=O)c1c(-n2cnnn2)sc2c1CCCC2 | -41.0% | -0.5% | 5.7% | -8.1% | 10.0% | 25.9%
CCOC(=O)c1ccc(NC(=S)NC(=O)c2cncc(Br)c2)cc1 | u | -2.6% | -1.4% | -10.5% | -27.1% | 23.7%
CN(C)c1ccc(Nc2ncnc3c2c(-c2ccccc2)cn3-c2cccc(Cl)c2)cc1 | 8.91µM* | 4.47µM* | 12.6µM* | x | x | u
COCCCNCCCCOc1ccc(Br)cc1C | 10µM* | u | 20µM* | -11.3% | -2.1% | u

Screening results from PubChem.
